Results on 19 molecules are retold here after PubChem BioAssay (Tox21).

Inconclusive results are not listed. Active and inactive are the calls of the source. Unless noted, the call rests on the fitted dose curve; in most records, active means well fitted curve in the direction sought with a large enough effect in the repeat runs; inconclusive means weak or mixed curves; inactive means no such curve, though single readings can be large; an effect the other way counts as inactive or inconclusive. Positions of bridges follow the written chain, without caps; N, C: chain ends. Non-standard residues stand in square brackets, D forms with d. Residues, ends and D or L forms follow the SMILES beside them. *: point of attachment. X2 = CC[C@H](C)CCCCC(=O)*; Dab = NCC[C@H](N)C(=O)O

Assay [1] can be described thus: qHTS assay for small molecules that induce genotoxicity in human embryonic kidney cells expressing luciferase-tagged ATAD5 (AID 651632). Further: nearly all actives have a fitted effect of over 15% in size. The procedure, abridged: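 HEK293T cells carrying a luciferase reporter tagged to ATAD5 were exposed to compound or DMSO vehicle for 16 hr at 37C, 5% CO2. Amplite was added, and after 30 min at room temperature luciferase activity was read as a marker of ATAD5 induction.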
On the technique in general: In qHTS, concentration-response curves come from the screen itself.

The nature of assay [2]: qHTS assay for small molecule agonists of the p53 signaling pathway - cell viability (AID 651633; calls by dose curve; further: nearly all actives have a fitted effect of over 30% in size; further: potency means the concentration at half of the fitted maximal effect). A digest of the protocol: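 Viability counter-read: CellTiter-Glo luminescence (30 min, room temperature) in the same p53RE-bla plates. These plates had been exposed to compounds for 16 h at 37 C.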
A short description of assay [3]: qHTS assay for small molecules that induce genotoxicity in human embryonic kidney cells expressing luciferase-tagged ATAD5 - cell viability (AID 651634; calls by dose curve; further: nearly all actives have a fitted effect of over 25% in size; further: potency means the concentration at half of the fitted maximal effect). A digest of the protocol:
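HEK293T cells expressing luciferase-tagged ATAD5 were exposed to compound or DMSO for 15.5 hr at 37C, 5% CO2. Viability was then read as live-cell protease activity by CellTiter-Fluor fluorescence after 30 min at 37C.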

The nature of assay [4]: qHTS assay for small molecule disruptors of the mitochondrial membrane potential - cell viability (AID 720634; calls by dose curve; further: nearly all actives have a fitted effect of over 20% in size; further: potency means the concentration at half of the fitted maximal effect). A digest of the protocol:
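HepG2 cells seeded overnight at 37 C, then exposed to compound or DMSO for 1 hr at 37 C, 5% CO2. m-MPI dye added, then CellTiter-Glo for 30 min at room temperature; viability read as ATP luminescence.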

Assay [5] in a line: qHTS assay for small molecule disruptors of the mitochondrial membrane potential (AID 720635). Further: potency means the concentration at half of the fitted maximal effect. The procedure, abridged:
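Mitochondrial membrane potential tracked with Mito-MPS dye, red aggregates (ex 540/em 590 nm) against green monomers (ex 490/em 535 nm). Compound treatment 1 hr at 37C, dye 30 min in HepG2.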

Assay [6] is described as follows: qHTS assay to test for compound auto fluorescence at 590 nm (red) in HepG2 cells (AID 720674). A digest of the protocol: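 We screened compounds on adherent HepG2 cells, incubating them for an hour at 37 C in 5% CO2 before reading emission at 590 nm under 540 nm excitation; values reflect equivalence to Rose Bengal sodium fluorescence.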
Assay [7] can be described thus: qHTS assay to test for compound auto fluorescence at 535 nm (green) in HepG2 cells (AID 720675).
Assay [8] is described as follows: qHTS assay to test for compound auto fluorescence at 460 nm (blue) in HEK293 cells (AID 720678). The procedure, abridged: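 HEK293, 2,000 cells/well, 10% dialyzed FBS; attach 4-5 hr 37C; pin compound or DMSO; o/n 37C/5% CO2; fluorescence 405/460 nm; triamterene-equivalent units.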
The nature of assay [9]: qHTS assay to test for compound auto fluorescence at 590 nm (red) in HEK293 cells (AID 720679). A digest of the protocol: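 Intensity at 540nm excitation and 590nm emission is reported as Rose Bengal sodium-equivalent autofluorescence. Measurements followed overnight exposure (37C, 5% CO2) of HEK293 cells, 2,000 per well, to 23 nL compound.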
A short description of assay [10]: qHTS assay for small molecule agonists of the p53 signaling pathway (AID 651631; calls by dose curve; further: nearly all actives have a fitted effect of over 15% in size). The procedure, abridged: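 Agonist mode screen using a stably integrated beta-lactamase gene under p53 response elements in HCT-116 cells. Compound exposure lasts 16 h at 37 °C; fluorescence intensity is measured following 2 h FRET substrate loading.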

In the case of `CC(=O)O[C@H]1C(=O)[C@@]2(C)[C@H]([C@H](OC(=O)c3ccccc3)[C@]3(O)C[C@H](OC(=O)[C@H](O)[C@@H](NC(=O)c4ccccc4)c4ccccc4)C(C)=C1C3(C)C)[C@]1(OC(C)=O)CO[C@@H]1C[C@@H]2O`, the Potency result in [1], in assay [2], in assay [4], in assay [6], in assay [7] and in assay [8] was “inactive” throughout. The Potency result in [9] is “inactive”. For the same molecule, the Potency was 18.8 nM (active) in assay [3] and 944 nM (active) in assay [5].

As to `Cn1c(=O)c2c(ncn2CCOC(=O)C(C)(C)Oc2ccc(Cl)cc2)n(C)c1=O`, the Potency entry in assay [1], in [2], in assay [3], in assay [4], in assay [5] and in assay [6] was “inactive” throughout. Besides, the Potency entry in assay [7], in [8] and in assay [9] was “inactive” in each case.

Consider `Nc1ncnc(Nc2ccc(Cl)cc2)n1`, for which the Potency entry in assay [10], in assay [2], in assay [3], in assay [6], in assay [7] and in assay [8] was “inactive” each time. Also, the Potency result in assay [9] was “inactive”.

As to `OCCO[C@@H]1[C@@H](O)[C@H](O)[C@@H](CO)O[C@@H]1O`, the Potency result in [10], in assay [2], in assay [3], in assay [5], in [6] and in assay [7] was “inactive” each time. The Potency result in [8] and in assay [9] was “inactive” in each case.

Take `C#C[C@]1(O)CC[C@H]2[C@@H]3CCC4=CC(=O)CC[C@@H]4[C@H]3C(=C)C[C@@]21CC`: the Potency entry in assay [1], in [2], in assay [3], in assay [4], in assay [5] and in assay [6] was “inactive” throughout. The Potency result in [7], in [8] and in assay [9] was “inactive” in each case.

As to `O=C(O)[C@H]1/C(=C/CO)O[C@@H]2CC(=O)N21`, the Potency entry in [1], in assay [2], in [3], in assay [4], in assay [5] and in [6] was “inactive” throughout. Also, the Potency entry in [7], in [8] and in assay [9] was “inactive” in each case.

For the molecule `CC[C@H](C)CCCCC(=O)N[C@@H](CCN)C(=O)N[C@H](C(=O)N[C@@H](CCN)C(=O)N[C@H]1CCNC(=O)[C@H]([C@@H](C)O)NC(=O)[C@H](CCN)NC(=O)[C@H](CCN)NC(=O)[C@H](CC(C)C)NC(=O)[C@@H](CC(C)C)NC(=O)[C@H](CCN)NC1=O)[C@@H](C)O` (X2-[Dab]T[Dab][Dab][Dab][dL]L[Dab][Dab]T; lactam 4-C), the Potency entry in assay [1], in [2], in assay [3], in assay [4], in assay [5] and in assay [6] was “inactive” in each case. The Potency result in assay [7], in [8] and in assay [9] was “inactive” each time.

In the case of `CCCC(=O)Nc1c(I)cc(I)c(CC(CC)C(=O)O)c1I` (configuration not stated), the Potency result in [1], in assay [2], in assay [3], in assay [4], in assay [5] and in [6] was “inactive” in each case. The Potency result in assay [7], in assay [8] and in assay [9] was “inactive” throughout.

Regarding `O=[N+]([O-])c1c(Cl)cccc1-c1c[nH]cc1Cl`, the Potency result in [1], in [3], in [6], in assay [7], in assay [8] and in [9] was “inactive” in each case. The Potency in assay [2] was 33500 nM (active); in [4], 10600 nM (active); in [5], 2980 nM (active).

As for `COc1ccc2cc([C@H](C)CO)ccc2c1`, the Potency result in assay [1], in [2], in assay [3], in [4], in [5] and in assay [6] was “inactive” throughout. The Potency entry in assay [7], in [8] and in assay [9] was “inactive” throughout.

As for `COc1ccc(CNCC(O)COc2ccc3[nH]c(=O)ccc3c2)cc1OC` (configuration not stated), the Potency entry in assay [10], in assay [2], in [3], in [4], in assay [5] and in [6] was “inactive” throughout. Further, the Potency result in assay [7], in [8] and in assay [9] was “inactive” throughout.

Regarding `CC1CCC(NC(=O)N(CCCl)N=O)CC1` (configuration not stated), the Potency result in assay [10], in assay [2], in assay [3], in assay [4], in assay [5] and in [6] was “inactive” each time. Also, the Potency result in [7], in assay [8] and in assay [9] was “inactive” each time.

For the molecule `CC(=O)Oc1c(C)cc(OCC(O)CNC(C)C)c(C)c1C` (configuration not stated), the Potency entry in [10], in [3], in [4], in [5], in assay [6] and in [7] was “inactive” throughout. In addition, the Potency entry in assay [8] and in assay [9] was “inactive” in each case.

Turning to `CCCCC[C@H](O)/C=C/[C@@H]1[C@H]2C/C(=C/CCCC(=O)O)O[C@H]2C[C@H]1O`, the Potency result in assay [1], in [2], in assay [3], in assay [4], in assay [5] and in assay [6] was “inactive” each time. The Potency result in assay [7], in assay [8] and in [9] was “inactive” in each case.

On to `O=[N+]([O-])O[C@@H]1CO[C@H]2[C@@H]1OC[C@@H]2O`, for which the Potency entry in assay [1], in assay [2], in assay [3], in assay [4], in assay [5] and in assay [6] was “inactive” throughout. In addition, the Potency result in [7], in assay [8] and in assay [9] was “inactive” throughout.

Take `Cc1c(Cl)cccc1Nc1ncccc1C(=O)O`: the Potency entry in assay [1], in assay [2], in assay [3], in assay [4], in assay [6] and in assay [7] was “inactive” throughout. The Potency result in assay [8] and in [9] was “inactive” each time. For the same molecule, the Potency in assay [5] was 13300 nM (active).

As to `CCOC(=O)[C@@H](N)CS`, the Potency entry in [1], in assay [2], in assay [3], in [4], in [5] and in assay [6] was “inactive” in each case. Further, the Potency result in assay [7], in [8] and in assay [9] was “inactive” throughout.

For `C[C@]12CC[C@@H]3c4ccc(OC(=O)c5ccccc5)cc4CC[C@H]3[C@@H]1CC[C@@H]2O`, the Potency entry in [1], in [2], in assay [3], in [4], in assay [6] and in [7] was “inactive” each time. In addition, the Potency entry in [8] and in [9] was “inactive” each time. Moreover, the Potency in assay [5] is 2980 nM (active).

Regarding `Cc1ccc(C2(O)CCN(CCCC(=O)c3ccc(F)cc3)CC2)cc1`, the Potency result in assay [1], in assay [2], in assay [3], in assay [4], in [5] and in [6] was “inactive” each time. The Potency result in assay [7], in [8] and in [9] was “inactive” in each case.
